From PubChem
Sampled rows, rich in hits. Any-hit rate of the full collection: about 1.1%.
NR5A2 inv ag – LRH-1 (NR5A2) inverse agonists, primary screen, cell-based, luminescence, HEK293T, StAR-luciferase reporter | Nuclear receptor subfamily 5 group A member 2 (Homo sapiens), O00482 | 360,000 tested, 0.13% active | LRH-1 transfected, 24 h | inhibition, % at 3.6 µM;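 active = inhibition above the mean inhibition of all tested compounds plus 3 SD, cut at about 73% in these data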
SRC1 inh – SRC1 coactivator transcriptional activity inhibitors, primary screen, cell-based, luminescence. AID 588354, 2011. 360,000 tested, 0.12% active. inhibition, % at 3.6 µM. HEK293 GAL4-SRC1 luciferase reporter. Nuclear receptor coactivator 1 (Homo sapiens), Q15788;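 active = inhibition above the campaign mean plus 3 SD, with each screening campaign given its own cutoff, cut at about 60% in these data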
SRC3 inh – SRC3 coactivator transcriptional activity inhibitors, primary screen, cell-based, luminescence | Nuclear receptor coactivator 3 (Homo sapiens), Q9Y6Q9 | HEK293 GAL4-SRC3 luciferase reporter | inhibition, % at 3.6 µM | 360,000 tested, 0.17% active;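 active = inhibition above a per-campaign cutoff, the mean of all compounds plus 3 SD, cut at about 60% in these data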;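 note: higher means less SRC3-driven luciferase light from the GAL4 reporter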
SRC2 inh – inhibition of GAL4-SRC2 driven luciferase reporter, primary screen, SRC2 inhibitor project, cell-based, luminescence | Nuclear receptor coactivator 2 (Homo sapiens), Q15596 | HEK293 GAL4-SRC2 luciferase reporter | inhibition, % at 9 µM | 370,000 tested, 0.17% active;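 active = inhibition above the mean inhibition of all tested compounds plus 3 SD, set per campaign, cut at about 52% in these data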
GalR3 antag – GalR3 antagonists in HEK293 cells, primary screen, cell-based, fluorescence readout; Galanin receptor type 3 (Homo sapiens), O60755; 360,000 tested, 0.44% active; HEK293 GalR3-CNG cAMP membrane potential fluorescence; galR3 body fused to GalR1 C-terminus; inhibition, % at 3 µM;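 active = inhibition above the screen-wide average plus 3 SD, cut at about 13% in these data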;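 note: forskolin and galanin both at EC90 stimulate the cells; cAMP rise reported by CNG channel membrane potential dye signal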
COUP-TFII inh – NR2F2 transcriptional activity inhibitors, primary screen, cell-based, luciferase reporter, HEK293T, luminescence; COUP transcription factor 2 (Homo sapiens), P24468; HEK293T NGFI-A luciferase reporter; inhibition, % at 8.6 µM; 370,000 tested, 0.7% active; AID 686940, 2013;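 active = inhibition above a per-plate cutoff, mean inhibition of test wells between control levels plus 3 SD, cut at about 38% in these data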;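 note: cells cotransfected with COUP-TFII expression vector driving the NGFI-A reporter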
Target sequence (P24468 whole entry, looked up): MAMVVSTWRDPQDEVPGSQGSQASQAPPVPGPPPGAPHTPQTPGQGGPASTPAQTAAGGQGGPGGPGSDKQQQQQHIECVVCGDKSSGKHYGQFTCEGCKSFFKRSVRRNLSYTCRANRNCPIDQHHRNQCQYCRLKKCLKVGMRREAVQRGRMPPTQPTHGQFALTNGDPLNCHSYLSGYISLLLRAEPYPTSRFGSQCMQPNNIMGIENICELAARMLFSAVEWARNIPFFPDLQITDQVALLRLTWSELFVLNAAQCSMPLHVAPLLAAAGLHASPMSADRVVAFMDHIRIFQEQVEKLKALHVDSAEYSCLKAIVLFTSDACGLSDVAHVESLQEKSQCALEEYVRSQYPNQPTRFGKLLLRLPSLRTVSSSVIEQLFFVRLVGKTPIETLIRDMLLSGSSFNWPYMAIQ
Of the large screens only hits and unclear results are named; the others gave an inactive call.

CCCOC(c1ccccc1)(c1ccc(C(F)(F)F)cc1)C(Oc1nc(C)cc(C)n1)C(=O)O (stereo not drawn)	NR5A2 inv ag 81, SRC1 inh 61, SRC3 inh 71
O=C(O)CCC(=O)Nc1cccc(-c2csc(-c3ccccc3)n2)c1	SRC2 inh 52.5
Cc1ccc(C)c(NC(=O)CN2C(=O)CCSc3ccccc32)c1	none (no result: NR5A2 inv ag, SRC1 inh, SRC3 inh, GalR3 antag)
COC(=O)[C@H](CC(C)C)N(CCc1cn(Cc2ccccc2)nn1)S(=O)(=O)c1ccccc1Br	none (no result: NR5A2 inv ag, SRC1 inh, SRC3 inh, GalR3 antag)
C=C1C(=O)OC2CC1C(O)CC(C)=CCCC(C)=CC(O)CC2C (stereo not drawn)	COUP-TFII inh 47
Cc1onc(-c2ccccc2)c1C(=O)NC(=S)NNC(=O)c1ccccc1O	NR5A2 inv ag 90.3, SRC1 inh 64.1, SRC3 inh 75.7
COc1ccc(N2CCN(C(=O)CSc3nnc4n3C(C)(C)Cc3ccccc3-4)CC2)cc1	none
COC(=O)C1CN(CC(C)C)CCS(=O)(=O)N1Cc1ccc(Cl)cc1 (stereo not drawn)	none (no result: NR5A2 inv ag, SRC1 inh, SRC3 inh, GalR3 antag)
C/C(=N\NC(=O)Cc1cc(=O)[nH][nH]1)c1ccc([N+](=O)[O-])cc1	none (no result: NR5A2 inv ag, SRC1 inh, SRC3 inh, GalR3 antag)
CCN1CCN(C(=S)c2ccc(-c3ccccc3)cc2)CC1	SRC2 inh 70.7
C[C@H]1[C@@H](OC(=O)NCCc2c[nH]c3ccccc23)CC[C@@]23CCCN2C(=O)CCC[C@@H]13	none (no result: NR5A2 inv ag, SRC1 inh, SRC3 inh, SRC2 inh, GalR3 antag)
c1ccc(-n2cnnc2SCc2cn3ccsc3n2)cc1	none
COc1cccc(C(=O)Nc2nc(-c3ccc(S(=O)(=O)N4CCOCC4)cc3)cs2)c1	none
O=C(O)c1ccc(N=N/C(=N\Nc2ccc(C(=O)O)cc2)c2ccccc2)cc1	none
Cc1ccc(-n2c(C)cc(/C=C3\SC(=O)NC3=O)c2C)cc1	none
CN(C)S(=O)(=O)c1cccc(C(=O)NCC(=O)NC2CCN(Cc3ccccc3)CC2)c1	none
Cc1ccccc1NC1=C/C(=N\S(=O)(=O)c2cccs2)c2ccccc2C1=O	SRC1 inh 80, SRC3 inh 88
O=C(CSc1nc2ccccc2[nH]1)NN=Cc1c(F)cccc1Cl	none (no result: NR5A2 inv ag, SRC1 inh, SRC3 inh, GalR3 antag)
O=C(c1cccc(F)c1)N1CCCC(c2nc(-c3cccs3)no2)C1 (stereo not drawn)	none (no result: NR5A2 inv ag, SRC1 inh, SRC3 inh, GalR3 antag)
Cc1cc(O)c2c(c1O)C(=O)[C@]13C(=C2O)C(=O)[C@@H]2[C@@H](O)[C@H]1[C@@H]1[C@H](O)[C@H]3C(=O)C3=C(O)c4c(O)cc(C)c(O)c4C(=O)[C@]312	NR5A2 inv ag 96, SRC1 inh 72, SRC3 inh 75 (no result: SRC2 inh, GalR3 antag, COUP-TFII inh)
O=S(=O)(c1ccc(NC(=S)NCc2cccnc2)cc1)N1CCCCC1	NR5A2 inv ag 73, SRC1 inh 67
C[n+]1c(-c2ccccc2)cc2c(=Cc3ccc([N+](=O)[O-])cc3)c3ccccc3n21	none
CCCSc1cc(NCCOC(=O)CCC)c([N+](=O)[O-])c2nonc12	none
Cc1ccc(-c2csc(NC(=O)c3cc([N+](=O)[O-])ccc3N3CCOCC3)n2)cc1	none
Cc1cc([N+](=O)[O-])nn1Cc1ccc(C(=O)N/N=C/c2ccc(O)cc2O)cc1	SRC3 inh 77
COc1cccc(C(=O)Oc2cc3c4c(c2)C(C)=CC(C)(C)N4C(=O)C3=O)c1	GalR3 antag 24
CC1=[N+](C)c2c(ccc3cccnc23)C1(C)C	GalR3 antag 24, COUP-TFII inh 77
CCCCCN1CCCCC(NC(=O)C(C)(C)C)C1=O (stereo not drawn)	none (no result: NR5A2 inv ag, SRC1 inh, SRC3 inh, GalR3 antag)
CCC(=O)Nc1cccc(C(=O)/C=C/c2cc(Br)ccc2OC)c1	NR5A2 inv ag 72.9, SRC3 inh 79.3, SRC2 inh 64.0
Cc1ccc(CN2CCCC2(C)C(=O)NC(C)C)cc1 (stereo not drawn)	none
Cc1nc2c(O)c3c(c(O)c2nc1C)C1C=CC3CC1	NR5A2 inv ag 95, SRC1 inh 89, SRC3 inh 91, SRC2 inh 62
NNC(=O)c1cc2ccccc2cc1O	SRC3 inh 62, SRC2 inh 71
